Screening results: PubChem BioAssay, Paczesny and Yang Labs, IUPUI and University of Michigan
The sample as a whole holds a higher share of hits than the screen did.
ST2 inh – inhibitors of human ST2 (IL1RL1) binding to IL-33; Q01638; AlphaLISA ST2-Fc/biotin-IL-33 interaction, 1 h; inhibition, % for hits at 17 µM; 2.3% of 78,000 active; in the data active = inhibition above about 30%
Target sequence (Q01638 whole entry, looked up): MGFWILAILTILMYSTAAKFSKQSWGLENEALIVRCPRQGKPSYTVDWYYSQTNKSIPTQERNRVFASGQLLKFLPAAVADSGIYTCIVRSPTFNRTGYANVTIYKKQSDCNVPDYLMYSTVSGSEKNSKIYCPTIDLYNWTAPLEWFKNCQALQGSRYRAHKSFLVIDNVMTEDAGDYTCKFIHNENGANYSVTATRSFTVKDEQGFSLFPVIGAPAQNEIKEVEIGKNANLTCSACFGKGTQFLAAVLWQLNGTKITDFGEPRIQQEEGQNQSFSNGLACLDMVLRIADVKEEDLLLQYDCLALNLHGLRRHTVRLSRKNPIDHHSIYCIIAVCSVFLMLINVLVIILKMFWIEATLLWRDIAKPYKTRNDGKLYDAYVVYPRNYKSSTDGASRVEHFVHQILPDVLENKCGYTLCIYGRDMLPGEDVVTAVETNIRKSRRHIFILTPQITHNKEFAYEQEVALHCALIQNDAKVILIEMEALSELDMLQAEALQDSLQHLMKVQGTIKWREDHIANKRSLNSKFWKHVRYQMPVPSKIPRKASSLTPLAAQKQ
Active calls of the source: *; i = inactive; ! = repeats disagree.

SMILES	ST2 inh
O=C(CN1CCCCC1)Nc1ccc(OC(F)(F)Cl)cc1	i
Cc1cc(C(=O)Nc2ccc(Br)cc2)no1	i
CC(=O)Nc1ccc(S(=O)(=O)Nc2nc3ccccc3nc2Nc2cccc(O)c2)cc1	i
COc1cccc(/C=C2\C(=O)N(c3cccc(Cl)c3)N=C2C)c1	i
NC(=O)C1(N2CCCCC2)CCN(Cc2cc3n(n2)CCNC3)CC1	i
Cn1ccnc1CN(Cc1ccc(-c2ccccn2)cc1)C1CC1	i
Cc1[nH]c2ccccc2c1C(C[N+](=O)[O-])c1ccco1 (stereo not drawn)	36.0%*
CCn1c2ccccc2c2cc(/C=C/[N+](=O)[O-])ccc21	38.0%*
Cc1cccnc1CN(C(=O)CC1C(=O)NCCN1Cc1ccoc1)C(C)C (stereo not drawn)	i
COc1ccc(C2C(C#N)=C(N)OC3=C2C(=O)CC(c2ccccc2)C3)cc1 (stereo not drawn)	i
O=C1c2ccccc2-c2n[nH]c3cccc1c23	i
Clc1ccc2c(c1)C1CC(c3ccccc3)=NN1CO2 (stereo not drawn)	i
OC1(c2ccccc2)CCN(c2nccc(CCC(F)(F)F)n2)C1 (stereo not drawn)	i
CCC1=NN(C(=O)c2cccnc2)C(O)(c2ccc(Br)cc2)C1 (stereo not drawn)	i
COc1ccc(CCC(=O)Nc2ccc(N(C)C)cc2)cc1	46.0%*
CC(C)Oc1ccc(C(O)=C2C(=O)C(=O)N(c3ccccn3)C2c2cccs2)cc1 (stereo not drawn)	i
O=C(Nc1ccc(Cl)cc1Cl)C1CCN(C(=O)c2ccc(F)cc2)CC1	i
O=C(Nc1ccc(-c2nc3ncccc3o2)cc1)c1ccc2c(c1)OCCO2	i
CCC(=O)Nc1cccc(OCC(=O)N2C[C@@H]3CC[C@H]2C3)c1	i
CCOc1ccccc1CN1C(=O)CSc2c(c3ccccc3n2C)C1C(=O)NCCC(C)C (stereo not drawn)	i
Cc1cc(Br)cc2c1N(C)C(=O)C2=O	i
O=c1c2ccccc2nc(/C=C/c2ccc3c(c2)OCO3)n1-c1ccc([N+](=O)[O-])cc1	i
COc1ccc(Cl)cc1NC(=O)c1cn(C)c(=O)c2cc(OC)c(OC)cc12	i
CC1CCC2C(C1)c1sc(=O)[nH]c1SC2(C)C (stereo not drawn)	i
CCCCCCCCCC[Si](C)(C)CCC(=O)NC(Cc1ccc(C)cc1)c1ccccc1 (stereo not drawn)	i
SMILES	ST2 inh
CCSc1nc2ccc([N+](=O)[O-])cc2[nH]1	i
CCOc1ccc(/C=C2\N=C(c3cc([N+](=O)[O-])cc([N+](=O)[O-])c3)OC2=O)cc1	40.0%*
CCOc1ccc(/C=C2\N=C(c3ccc([N+](=O)[O-])cc3)OC2=O)cc1	i
Nc1ccc2oc(-c3cc(F)c(F)cc3Cl)nc2c1	i
Cc1nnsc1CN(C)Cc1ccc2cccc(O)c2n1	i
COc1ccc(Cc2nc3cc(C)c(C)cc3[nH]c2=O)cc1Br	31.0%*
COc1ccc(OC)c(S(=O)(=O)Nc2ccccc2)c1	i
O=C(NCCSc1c[nH]c2ccccc12)C1CC1	i
O[C@H]1[C@H](NCc2ccc(-c3ccccc3)cc2)[C@H]2CO[C@H](O2)[C@@H]1Oc1ccccc1	i
Fc1ccc2c(c1)Sc1ccccc1N2	36.0%*
Cc1ccc(C(=O)Nc2cc(C)cc(C)c2)cc1	i
O=C(O)c1ccc(NC2=CC(=NS(=O)(=O)c3ccc(Cl)cc3)c3ccccc3C2=O)cc1	48.0%*
O=C(CC(=O)c1ccc([N+](=O)[O-])cc1)c1ccccc1	i
O=C1OC(c2ccccc2)=C/C1=C\c1c(Cl)cccc1Cl	46.0%*
CN1CCC(N(C)Cc2cccc(Oc3ccccc3)c2)CC1	i
O=C(Nc1ccc(N2CCOCC2)cc1)c1cccc([N+](=O)[O-])c1	30.0%*
CCc1ccc(C2=C/C(=C/c3cc(OC)ccc3OC)C(=O)O2)cc1	38.0%*
C(=C\c1nnc(-c2ccccc2)o1)/c1ccccc1	34.0%*
Cn1c(=O)c2c(SCc3cccc(F)c3)nc(-c3cccs3)nc2n(C)c1=O	i
O=C1C=CC(=NOC(=O)c2cccc([N+](=O)[O-])c2Br)C=C1	i
Clc1ccccc1OCCCCN1CCNCC1	i
CC1CC(=O)Nc2cc([N+](=O)[O-])ccc2N1 (stereo not drawn)	i
C=CCn1c(=NC(=O)CSCC(=O)Nc2cc(C)on2)sc2ccccc21	i
CC(=O)c1ccc(NC2=C(N3CCCCC3)C(=O)c3ccccc3C2=O)cc1	59.0%*
CCOc1ccc(C(=O)Nc2cccc(NC(=O)C(C)C)c2)cc1[N+](=O)[O-]	i
SMILES	ST2 inh
CN(C(=O)c1cnc2n(c1=O)CCS2)C1CCCCC1	i
Cc1ccc(NC(=O)Nc2nnc(-c3cccc([N+](=O)[O-])c3)s2)cc1C	i
O=C(COc1ccccc1Br)Nc1ccc(S(=O)(=O)Nc2ncccn2)cc1	i
Cc1cccc(C)c1NC(=O)c1ccccc1NC(=O)C(C)n1cncn1 (stereo not drawn)	i
O=[N+]([O-])c1ccc(C2Nc3cc(Cl)cc(Cl)c3C3C=CCC32)cc1 (stereo not drawn)	32.0%*
CSc1ccc(C2C(C(=O)Nc3ccc(F)cc3)=C(C)NC3=C2C(=O)CCC3)cc1 (stereo not drawn)	i
O=C(NC[C@H]1O[C@@H](CO)[C@@H](O)[C@H]1N1CCN(c2cccc(C(F)(F)F)c2)CC1)Nc1cccc(Cl)c1	i
CN1C[C@@H](NC(=O)c2ccccn2)C[C@H]1c1nc(-c2ccncc2)no1	i
COc1ccc(/C=C2\C=C(c3ccc(Br)cc3)OC2=O)cc1[N+](=O)[O-]	i
COC(=O)c1sc2nc(N3CCCCC3)c3c(c2c1N)CC(C)(C)OC3	i
c1csc(CN2CC[C@H](c3nnc(-c4ccncc4)o3)C2)c1	i
COc1ccc(OC)c(N(CC(=O)NCC2CCCO2)S(C)(=O)=O)c1 (stereo not drawn)	i
Cc1ccc(NC(=O)CCCn2nc([N+](=O)[O-])cc2C)cc1	i
COc1ccc(N2C(=O)c3ccc(Oc4cccc(N)c4)cc3C2=O)cc1	i
Cc1nc2c(C(=O)NCCN3CCOCC3)c[nH]n2c(=O)c1Cc1ccc(F)cc1	i
Nc1n[nH]c(-c2cccc([N+](=O)[O-])c2)n1	i
COc1cc(Cl)cc(C2Nc3ccccc3-c3nnc(SC)nc3O2)c1OC (stereo not drawn)	i
Cc1cccc(OCCOCCOc2ccc(/C=C3\C(=O)NN(c4ccccc4)C3=O)cc2)c1	34.0%*
NC(=O)c1ccc(NC(=O)c2ccccc2)cc1	i
CCCCn1c(C)nc2c(sc3nc4c(cc32)COC(C)(C)C4)c1=O	i
O=C(NC[C@H]1O[C@@H](CO)[C@@H](O)[C@H]1N1CCN(c2ccccc2)CC1)c1cccc(F)c1	92.0%*
CC(=O)Nc1ccc(OCC(=O)Nc2c(C)cccc2C)cc1	i
CN1CCc2[nH]c3c(Cl)cccc3c2C1	i
O=[N+]([O-])c1cc(N=Cc2nc(-c3ccccc3F)oc2O)ccc1Cl	i
